Screening results as filed in PubChem BioAssay.
MBNL1 CUG block: MBNL1-poly(CUG) RNA binding inhibition. TR-FRET MBNL1-His/biotin-(CUG)12 binding, 665/545 ratio. Potency, µM (doses to about 57.5 µM), for inactives: at the top dose activity change, negative = inhibition, usual class: inhibitors. 280,000 tested, 0.036% active. AID 2675; active = well fitted inhibition curve with a large enough effect in the signal ratio, with a control signal flat, not every such curve was filed as active; the % refers to the signal ratio; also: potency is read from the fitted curve at half-maximal effect; % is scaled to controls: 0 for no effect and ±100 for the full control effect
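Ratiometric TR-FRET (665 over 545 nm, excitation 340 nm) tracks disruption of MBNL1-His/biotin-(CUG)12 complex after 60 min at room temperature, with compounds at 92 nM to 58 uM final.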
ClpP mod: qHTS Assay for Activators of ClpP; ATP-dependent Clp protease proteolytic subunit (Bacillus subtilis (strain 168)), P80244; purified B. subtilis ClpP, FRET peptide cleavage, 20 min; Potency, µM (series often up to 57.5 µM), for inactives: top-dose activity change, negative = active; 340,000 tested, 1.9% active; active = well fitted falling curve with a large enough effect; also: potency is read from the fitted curve at half-maximal effect; the source files actives as falling curves though it sought activators and does not explain the sign; nearly all actives have a fitted effect of over 65% in size
Target sequence (P80244 whole entry, looked up): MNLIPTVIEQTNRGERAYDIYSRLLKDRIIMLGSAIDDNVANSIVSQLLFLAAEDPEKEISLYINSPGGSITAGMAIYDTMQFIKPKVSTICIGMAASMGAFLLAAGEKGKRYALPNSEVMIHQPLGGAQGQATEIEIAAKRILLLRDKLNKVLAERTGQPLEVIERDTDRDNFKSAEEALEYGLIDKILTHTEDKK
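Purified B. subtilis ClpP, 10 microg/mL final in Tris/HCl pH8 with KCl, BSA, glycerol and Tween-20, cleaved an Abz/nitrotyrosine-quenched decapeptide. Fluorescence (ex 320, em 430) was read at 0 and 20 min at room temperature. Delta was normalized to 5.8 microM ADEP and DMSO/no-enzyme controls.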
A-T KAP1 phos: potential ataxia-telangiectasia treatments restoring KAP-1 phosphorylation | F2112 A-T fibroblasts, KAP-1 phosphorylation AlphaLISA; neocarzinostatin DNA damage 30 min before lysis | Potency, µM (series often up to 57.5 µM), for the others: at the top dose activation, most hits filed as activators | 320,000 tested, 0.19% active | AID 485349; also: potency is read from the fitted curve at half-maximal effect; % of control where 0% means no effect; nearly all actives have a fitted effect of over 45% in size
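hTERT-immortalized A-T patient fibroblasts (F2112), 500 cells/well in OPTI-MEM, 1% FBS, got compounds for 60 min, then NCS for 30 min at 37C. Lysates were then assayed for phospho-KAP-1 by AlphaLISA (anti-pKAP1 donor, anti-KAP1 acceptor beads), 6 hr at 25C.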
TCR act: T cell receptor activation | primary human leukocytes, anti-CD3, IL-2 HTRF, 48 h | 330,000 tested, under 10 active | Potency, µM (top dose mostly 9.22 µM), without a hit: top-dose activation of IL-2 secretion, actives largely listed as activators; also: % of control where 0% means no effect
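IL-2 produced over 48 hr by a-CD3 bead-stimulated primary human leukocytes exposed to compounds was detected with a homogeneous time-resolved FRET immunoassay, 665nm acceptor signal after 320nm excitation.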
GRP78 ERSR act: ER stress response induction in glioma | U87-MG GRP78 promoter luciferase reporter, 16 h | Potency, µM, inactives show at the top dose activation, actives largely listed as activators | 420,000 tested, 0.02% active; also: potency is read from the fitted curve at half-maximal effect; series mostly up to about 76 µM; % of control where 0% means no effect; nearly all actives have a fitted effect of over 35% in size
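Stably transfected U87-MG glioma cells carrying a GRP78-based luciferase sensor; 16 h compound incubation. Luminescence end-point read 10 min after Bright-Glo addition at room temperature.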
Mito fusion act: mitochondrial division inhibition or fusion activation | S. cerevisiae fusion-defective mutant growth rescue, CellTiterGlo 48 h | 320,000 tested, 0.23% active | Potency, µM (top dose mostly 46.1 µM), for the others: at the highest dose growth rescue (activation), most hits filed as activators; also: potency is read from the fitted curve at half-maximal effect; % of control where 0% means no effect; nearly all actives have a fitted effect of over 45% in size
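Read-out: ATP-based luminescence (CellTiterGlo, 10 min ambient) reporting growth of fusion-defective ts yeast after 48 hours at 37C on glycerol/ethanol YPEG medium in the presence of compound.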
The depositor's hits bear a star; ? = inconclusive; · = no result shown; [ ] = another dose, or the depositor's remark. Shown are actives, neighbours in structure and some others; about 1.8% of the full set was active somewhere. Unless noted, calls follow the shape of the dose curve; as a rule, active = well fitted curve in the direction sought with a large enough effect; inconclusive = small, poorly fitted or top-dose-only effect, or another doubt; inactive = no such curve, though single readings can be large; an effect the other way counts as inactive or inconclusive.

SMILES | MBNL1 CUG block | ClpP mod | A-T KAP1 phos | TCR act | GRP78 ERSR act | Mito fusion act
CCOC(=O)c1sc(Nc2nc3ccc(OC)cc3s2)cc1C | 34% | · | · | -5%[46.1 µM] | -2% | ?
CCCCN(CCCC)CCCNC(=O)c1cc(-c2ccc(Cl)s2)nc2ccccc12 | · | 35µM* | · | · | -4% | ·
CCC(C)(C)n1nnnc1CN(Cc1ccco1)Cc1cc2cc3c(cc2[nH]c1=O)OCO3 | -4% | 32µM* | 16% | -3% | -2% | 6%
CCOC(=O)COc1c(-c2ccc(OC)cc2)oc2ccccc2c1=O | 39% | 32µM* | · | 2%[46.1 µM] | 0% | 5%
O=C(Cn1cnc2ccccc2c1=O)N1CCN(Cc2ccccc2)CC1 | 2% | 20µM* | 6% | 9% | -2% | 6%
N#Cc1cc(-c2ccc(Cl)cc2)cn(Cc2c(Cl)cccc2Cl)c1=O | ? | 25µM* | -7% | · | 3% | 3%
O=C(NCCc1ccccn1)C1CCN(S(=O)(=O)c2ccc(Cl)cc2)CC1 | -6% | 0% | 1% | 2% | -3% | 3%
COc1ccccc1N1CCN(C(=O)CNC(=O)c2cn(-c3ccccc3OC)c(=O)c3ccccc23)CC1 | 5% | -15% | -2% | 3% | 12% | -3%
CCOC(=O)c1sc2nc(CC(=O)OC)nc(NCC(=O)OC)c2c1C | ? | 20% | 10% | 1% | 2% | 8%
COc1cc2c(cc1OC)C(C)N(C(=O)c1cc3c(s1)-c1c(C)cccc1OC3)CC2 (configuration not stated) | 15% | 4% | 32% | 2% | -5% | 25µM*
O=C(COC(=O)/C=C/c1ccccc1)Nc1nnc(-c2ccccc2)o1 | · | · | -3% | -1% | 0% | 4%
O=C(O)CCCNc1ccc(S(=O)(=O)Nc2ccccc2C(=O)O)cc1C(=O)O | -7% | 16µM* | -3% | -2% | -3% | 2%
CC(C)c1ccc(NC(=O)CN2C(=O)c3ccccc3S2(=O)=O)cc1 | 3% | · | -5% | -3% | -6% | -24%
CCOC(=O)c1c(-c2ccccc2)oc2ccc(OCC)cc12 | 6%[11.5 µM] | · | 13% | -2%[46.1 µM] | -2% | 24%
CCOC(=O)C1CCN(C(=O)c2cc3cc4ccc(OC)cc4nc3o2)CC1 | ? | 4% | 4% | -1% | -11% | 4%
CC(C)(C)n1ncc2c(=O)n(Cc3cc(Cl)ccc3Cl)cnc21 | · | · | · | · | -5% | ·
CCCCCc1cc[n+](CC(=O)c2ccccc2)cc1 | · | 0% | · | · | -1% | ·
CC(C1=C(CCN(C)C)Cc2ccccc21)c1ccccn1 (configuration not stated) | · | 32µM* | · | -4% | -3% | ·
COc1cc(OC)c(OC)cc1/C=N/NC(=S)NCC1CCCO1 (configuration not stated) | 11% | 32µM* | · | 0% | -3% | -4%
COc1ccc(-c2cc(C(F)(F)F)nc(N3CCCCCC3)n2)cc1 | -3% | 22µM* | 11% | 2% | -1% | 1%
COc1cc(OC)c2c(C)cc(=O)oc2c1C(CCN1CCN(c2ccccc2)CC1)c1ccc2c(c1)OCO2 (configuration not stated) | -3% | 32µM* | 3% | 2% | -3% | -21%
